From article PMC5540273 (PLoS ONE, 2017)

Each compound was assayed on RIOK3. Conditions: concentration: 1 μM, replicates: in singlicate; n = 1.
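Also: KINOMEscan kinase panel screen.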

| SMILES | %Inh |
| --- | --- |
| COC(=O)Nc1nc2cc(Oc3ccc(NC(=O)Nc4cc(C(F)(F)F)ccc4F)cn3)ccc2[nH]1.Cl.Cl [GW681170] | 14% |
| Fc1ccc(-c2ncn(C3CCNCC3)c2-c2ccnc(Oc3ccc(-c4ccccc4)cc3)n2)cc1 [SB-245391] | 5% |
| Cc1ccc(C)c(NC(=O)NC2CCN(c3ccnc(Nc4ccc(F)cc4)n3)C2)c1 (centres unmarked) [GSK1379720] | 0% |
| CSc1cccc2c(-c3ccncn3)c(-c3ccc(F)cc3)nn12 [GW514786] | 21% |
| Oc1cc(Nc2ccnc3cc(I)ccc23)ccc1F [GW552771] | 0% |
| Cc1ccc(S(=O)(=O)Nc2ccc(Nc3nccc(Nc4cccc5[nH]ncc45)n3)cc2)cc1 [GSK581271] | 34% |
| COc1cccc(-c2ccc3c(NC(=O)C4CC4)n[nH]c3n2)c1 [SB-710903] | 0% |
| O=C(Nc1cccc(-c2nn3ccccc3c2-c2ccnc(Nc3cccc(C(F)(F)F)c3)n2)c1)c1c(F)cccc1F [GSK292658] | 0% |
| Cl.Cl.NCC(NCc1ccc(-c2ccnc3[nH]ccc23)s1)c1ccccc1 (centres unmarked) [GSK1321565] | 98.4% |
| CCn1c(-c2nonc2N)nc2c(C#CC(C)(C)O)nc(OC[C@H](N)c3ccccc3)cc21 [GSK943949] | 4% |
| COCCOCCOc1cc2ncc3c4ccc(C#N)cc4[nH]c3c2cc1OC | 83% |
| Clc1ccc(-c2nn3ncccc3c2-c2ccnc(Nc3ccc4c(c3)OCCO4)n2)cc1 [GW829116] | 0% |
| COc1cccc(NC(=O)NC2CCN(c3ccnc(Nc4cc(OC)c(OC)c(OC)c4)n3)C2)c1 (centres unmarked) [GSK1379763] | 82% |
| COc1cccc(C(=O)Nc2cccc(Oc3ccc4nc(NC(=O)C5CC5)cn4n3)c2)c1 | 39% |
| CN(C)Cc1ccc(-c2ccc3c(Nc4ccc(Oc5ccccn5)cc4)ccnc3c2)o1 [GW567148] | 0% |
| Nc1ncc(-c2cccnc2)c2scc(-c3ccc4c(c3)CCN4C(=O)Cc3ccccc3)c12 [GSK683281] | 22% |

| SMILES | %Inh |
| --- | --- |
| COc1ccc(Nc2nccc(NCCNC(=O)c3cc4ccccc4s3)n2)cc1 [GSK1379896] | 0% |
| O=C(Nc1n[nH]c2nc(-c3ccc(O)cc3)ccc12)C1CC1 [SB-710363] | 46% |
| O=C(Nc1cccc(-c2nn3ccccc3c2-c2ccnc(Nc3cccc(F)c3)n2)c1)c1c(F)ccc(F)c1Cl [GSK357952] | 16% |
| CN1CCN(Cc2cccc(-c3ccc4c(Nc5ccc(Oc6ccccc6)cc5)ccnc4c3)c2)CC1 [GW578342] | 32% |
| COc1cc(Nc2nccc(N3CCC(NC(=O)Nc4cccc(C(C)=O)c4)C3)n2)cc(OC)c1OC (centres unmarked) [GSK1379753] | 65% |
| c1ccc(Oc2ccc(Nc3ccnc4cc(-c5ccc(CNCCN6CCOCC6)o5)ccc34)cc2)nc1 [GW567145] | 0% |
| CC(C)c1nc(-c2cccc(NS(=O)(=O)c3c(F)cccc3F)c2F)c(-c2ccnc(Nc3ccc(N4CCOCC4)nc3)n2)s1 [GSK2008607] | 17% |
| C[C@@H](Oc1cc(-n2cnc3cc(-c4ccnc(NCCS(C)(=O)=O)c4)ccc32)sc1C(N)=O)c1ccccc1Cl [GSK907232] | 76% |
| Cn1cc(-c2[nH]c3cc(NC(=O)[C@H](N)C4CCCCC4)cc4c3c2C=NNC4=O)cn1 | 88% |
| CCS(=O)(=O)c1ccc(OC)c(Nc2nccc(-c3c(-c4cccc(NC(=O)c5c(F)cccc5F)c4)nn4ncccc34)n2)c1 [GSK326180] | 56% |
| Cl.NC(=O)c1cccc(Nc2nccc(Nc3ccc(Oc4c(Cl)cccc4Cl)c(Cl)c3)n2)c1 [GW659009] | 51% |
| Nc1ncc(-c2ccc3nccc(-c4ccncc4)c3c2)cc1S(=O)(=O)N1CCOCC1 [GSK1627798] | 17% |
| Cn1cc(-c2ccc3c(c2)CCN3C(=O)Cc2cccc(Cl)c2)c2c(N)ncnc21 [GSK2606590] | 12% |
| CC(C)(C)c1ccc2nccc(Nc3cccc(O)c3)c2c1 [GW856795] | 24% |
| CC(=O)Nc1nc2cnc(Nc3cc(NC(=O)c4cccc(C5(C#N)CC5)c4Cl)ccc3C)nc2s1 | 3% |
| COc1cc(Nc2nccc(N3CCC(NC(=O)c4cc5ccccc5s4)C3)n2)cc(OC)c1OC (centres unmarked) [GSK1379760] | 53% |
